# High-throughput results (PubChem)
# G9a inh = inhibitors of human histone lysine methyltransferase G9a. G9a H3K9 monomethylation, AlphaScreen, 2 h. Potency, µM (titrated, usually from 102 µM), for inactives: top-dose activity, negative = inhibition, hits mostly inhibitors. actives 8.8% (n = 350,000). AID 504332; also: % is scaled to controls: 0 for no effect and ±100 for the full control effect; nearly all actives have a fitted effect of over 75% in size
# Target sequence (Q96KQ7 913-1193 limits assumed): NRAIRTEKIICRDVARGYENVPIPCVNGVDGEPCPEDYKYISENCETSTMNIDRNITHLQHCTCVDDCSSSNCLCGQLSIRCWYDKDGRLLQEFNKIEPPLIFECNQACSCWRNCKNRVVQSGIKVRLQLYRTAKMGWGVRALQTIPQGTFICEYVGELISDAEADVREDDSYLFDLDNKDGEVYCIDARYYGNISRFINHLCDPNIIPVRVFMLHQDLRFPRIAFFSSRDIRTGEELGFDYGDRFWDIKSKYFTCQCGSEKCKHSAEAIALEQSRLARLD
#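 G9a (20 nM) was preincubated 15 min with compound, then reacted 2 h at room temperature with 500 nM biotin-H3K9 peptide and 20 µM SAM. Monomethyl-H3K9 detected by AlphaScreen using anti-H3K9me1 antibody.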
# BAZ2B inh = blocks human BAZ2B; Q9UIF8; AlphaScreen BAZ2B-H3K14Ac peptide displacement; Potency, µM (doses to about 114 µM), without a hit: at the highest dose activity change, negative = inhibition, hits mostly inhibitors; actives 4.4% (n = 360,000); AID 504333; also: % is scaled to controls: 0 for no effect and ±100 for the full control effect; nearly all actives have a fitted effect of over 60% in size
#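 Protein-peptide AlphaScreen: BAZ2B 50 nM, b-H3K14Ac 50 nM, 1x PBS pH 7.4 + 0.01% Tween-20. Preincubation 30 min RT; cpd 30 min RT (top 110 uM); beads 20 min RT, light-protected.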
# HP1b chromo inh = blocks HP1-beta chromodomain binding to methylated histone tails | P83916 | AlphaScreen HP1-beta / biotin-H3K9me3 peptide binding | Potency, µM (titrated, usually from 114 µM), without a hit: at the highest dose activity change, negative = inhibition, hits mostly inhibitors | actives 0.56% (n = 390,000) | AID 540317; also: nearly all actives have a fitted effect of over 70% in size
# Target sequence (P83916 whole entry, looked up): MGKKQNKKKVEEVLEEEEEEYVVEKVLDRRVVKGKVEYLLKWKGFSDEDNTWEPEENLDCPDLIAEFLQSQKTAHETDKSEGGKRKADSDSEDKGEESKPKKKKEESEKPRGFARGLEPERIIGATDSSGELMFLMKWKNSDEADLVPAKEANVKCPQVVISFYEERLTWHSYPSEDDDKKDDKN
#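 AlphaScreen: HP1-beta (50 nM) preformed 30 min with biotin-H3(1-18)K9me3 peptide (50 nM) in PBS pH 7.4, 0.01% Tween-20. Compound added for 30 min at RT, then streptavidin donor/nickel chelate acceptor beads (10 ug/mL) for 30 min.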
# Sfp inh = blocks B. subtilis Sfp PPTase activity; Biochemical Sfp PPTase activity, qHTS; Potency, µM, without a hit: largest response in the series, negative = inhibition, actives largely listed as inhibitors; actives 3.5% (n = 310,000);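 also: the enzyme is Sfp with the accession as filed and its product quenches rhodamine fluorescence; 0% = enzyme reaction without inhibitor and -100% = no enzyme wells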
#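 Reaction rates are the 30-min fluorescence difference (ex 525, em 598 nm) in wells containing 15 nM Sfp, 5 uM rhodamine-CoA and 12.5 uM BHQ-2-YbbR at pH 7.6 with 10 mM MgCl2.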
# JMJD2A Tudor = JMJD2A Tudor domain (human) inhibition | AlphaScreen JMJD2A-Tudor / H3K4me3 peptide binding | Potency, µM (series often up to 114 µM), without a hit: top-dose activity change, negative = inhibition, actives largely listed as inhibitors | actives 4.4% (n = 390,000) | AID 504339; also: % is scaled to controls: 0 for no effect and ±100 for the full control effect; nearly all actives have a fitted effect of over 50% in size
# L3MBTL1 inh = blocks human L3MBTL1. AID 485360. AlphaScreen L3MBTL1–H3K9me1 peptide binding. actives 0.66% (n = 230,000). Q9Y468. Potency, µM (highest dose often 57.1 µM), without a hit: at the highest dose activity, negative = inhibition, most hits filed as inhibitors; also: % is scaled to controls: 0 for no effect and ±100 for the full control effect; nearly all actives have a fitted effect of over 60% in size
#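 AlphaScreen assay: L3MBTL1 (50 nM final) was preincubated 30 min at room temperature with biotinylated H3(1-15)K9me1 peptide (75 nM final), then 30 min with library compounds; streptavidin donor and nickel chelate acceptor beads (10 ug/mL final) added, 30 min dark.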
# Numbers without * were called inactive; ? = inconclusive; . = no result given; ! = not active in a repeat; [ ] = dose if it differs, or a comment. Rows were chosen to be rich in hits. Some 12% of all compounds tested hit in one or more screens of this group. Calls follow the shape of the dose curve; as a rule, active = well fitted curve in the direction sought with a large enough effect; inconclusive = small, poorly fitted or top-dose-only effect, or another doubt; inactive = no such curve, though single readings can be large; an effect the other way counts as inactive or inconclusive. Potency is read from the fitted curve at half-maximal effect.
SMILES,G9a inh,BAZ2B inh,HP1b chromo inh,Sfp inh,JMJD2A Tudor,L3MBTL1 inh
Cn1c(-c2sccc2OCc2ccccc2)n[nH]c1=S,2.8µM*,56µM*,?,13%,3.2µM*,-1%
CCOCCCn1c(=N)c(C(=O)NCc2cccnc2)cc2c(=O)n3cc(C)ccc3nc21,-2%[59 µM],-2%,29%,.,-5%,.
Cc1ccc(NC(=O)C2CCCN(C(=O)c3cnn(-c4ccc(F)cc4)c3-n3cccc3)C2)c(Cl)c1 (stereo not given),-1%[59 µM],-13%,32%,.,-12%,.
N#Cc1ccccc1S(=O)(=O)N1CCN(CC(O)COc2ccccc2F)CC1 (stereo not given),2.2µM*,28µM*,?,56µM*,3.2µM*,.
Cc1cc(C(=O)CSc2nnc(N)s2)c(C)n1C1CC1,50µM*,-11%,22%,.,-19%,-11%
Cc1ccc(NC(=S)N2CCn3cccc3C2c2cccnc2)cc1 (stereo not given),45µM*,?,-7%,4%,?,-9%
Cc1nc2c3cccnc3nn2c(C)c1CCC(=O)NCc1ccccc1,-24%[59 µM],-8%,20%,.,-10%,.
C#CCOCCOCCOCCNc1nc(N2CCOCC2)nc(N2CCN(C(=O)[C@H]([C@@H](C)CC)n3cc([C@@H](N)Cc4ccc(O)cc4)nn3)CC2)n1,?,-20%,30%,11%,-24%,3%
O=C(Nc1ccc2snnc2c1)N1CCOCC1,?,9%,21%,-11%,-5%,4%
Cc1ccccc1SCC(=O)OCC(=O)Nc1ccc(N(C)C)cc1,13µM*,40µM*,?,11%,45µM*,?
COc1ccc(S(=O)(=O)NNc2nc(C)cc(C)n2)cc1Br,22µM*,6%,-8%,.,-15%,-2%
CCOc1ccc(C2NC(=O)NC(C)=C2C(=O)OCc2ccccc2)cc1 (stereo not given),-12%[0.501 µM],4%,13%,10%,-6%,-2%[2.29 µM]
CCc1ccc2oc(-c3cccc(NC(=O)c4ccc(N5CCC(C)CC5)c([N+](=O)[O-])c4)c3)nc2c1,-33%[59 µM],-34%,5%,.,-26%,.
Cc1cccc(C)c1OCC(N)C(C)C (stereo not given),3.8µM*,71µM*,33%,.,0%,-3%
Cc1cccc(Nc2nc(-c3ccc(O)c(O)c3)cs2)n1,40µM*,50µM*,?,-12%,?,-8%
CCn1cc(S(=O)(=O)N2CCc3ccccc3C2)cn1,.,1%,35%,19%,2%,.
CCn1cc([N+](=O)[O-])c(C(=O)N2N=C(c3ccc(Cl)c(Cl)c3)CC2c2ccccc2O)n1 (stereo not given),?,?,-8%,13%,?,0%
O=C1CC(c2ccco2)=Nc2ccccc2N1,?,-2%,14%,50µM*,-15%,-21%
COc1cccc(N2CCN(c3ncnc4c3[nH]c3ccc(F)cc34)CC2C)c1 (stereo not given),18µM*,?,?,27%,?,-21%
Cc1cc2c(s1)c1cnn(Cc3cc(F)cc(F)c3)c(=O)c1n2C,.,.,.,.,-9%,.
COc1ccc(C(=O)N2CCC3(CCCN(Cc4ccncc4)C3)CC2)cc1,-15%[12.7 µM],.,.,17%,.,.
C/C=C(/C)C(=O)Nc1cccc(C2=NOC3(C2)C[C@@H](C(N)=O)N(C(=O)CCCCC)C3)c1 (stereo not given in full),3%[59 µM],3%,32%,7%,-22%,.
CCN(CC)S(=O)(=O)c1cccc(C(=O)N/N=C/c2ccc(O)c(O)c2O)c1,1.8µM*,40µM*,?,-106%,?,?
CCN(CC)S(=O)(=O)c1ccc2c(c1)nc(SCc1nc3ccsc3c(=O)[nH]1)n2CC,35µM*,12%,32%,?,-13%,0%
Cc1ccccc1OCC(=O)Nc1sc2c(c1C(=O)OC(C)C)CCCC2,?,1%,16%,.,-8%,.
O=C(Nc1ccc(C(=O)O)cc1)/C(=C\c1ccco1)NC(=O)c1ccc(Br)o1,35µM*,-2%,?,50µM*,?,.
COC(=O)C(C(=O)OC)C(c1ccccc1)C(C(=O)c1ccccc1)[N+](=O)[O-] (stereo not given),50µM*,-13%,27%,4%,-20%,4%
COC(=O)c1sc(C(=O)OC)c(C(=O)OC)c1C(=O)OC,?,2%,43%,26%,-1%,-11%
